Experimental data as given in ChEMBL document CHEMBL3988442, “University of Dundee, Small-Polar-MMV Screening Library” (2021).
Hit rate of the full screen: of about 38,000 compounds, about 1,200 (3.2%) showed an effect of 50% or more. The median lay at about -58%. The list comes from a sample in which strong results are over-represented; it also holds similar structures and randomly drawn compounds.

Tested on: Plasmodium falciparum
Assay: Calibr Malaria Delayed Death Assay SOP
Format: functional, organism-based
Design: scale not given: in the data most compounds retested in dose-response had high values
Conditions: concentration 4.99e-06 (unit not given; other assays of the set use mol/L)

Q: How did the “Percent Effect” value turn out when `O=C(NCC1(O)CCOC1)NCC1(c2ccccc2Cl)CC1` (configuration not stated) was run?
A: Its value is 1.417%.

Q: Which “Percent Effect” value does the source give for `CN(Cc1cc(F)cc2cccnc12)CC1CCN(CCO)CC1` here?
A: Its value is 84.26%.

Q: With `CN(C)S(=O)(=O)N1CCCC(c2cccc(Cc3ccc(Cl)cc3)n2)C1` (configuration not stated) as the compound, how does the “Percent Effect” value read?
A: The value was -15.18%.

Q: With `COc1ccc(N2CCCC3(C2)CN(c2nncs2)CCO3)cc1` (configuration not stated) as the compound, how does the “Percent Effect” value read?
A: Its value is 87.98%.

Q: For `Cc1c(C)c(C)c2[nH]c(-c3cn(C4CCNCC4)nn3)nc2c1C`, which “Percent Effect” value is on record?
A: Its value is 30.06%.

Q: Which “Percent Effect” value does the source give for `Cc1nc(N(C)C)nc(NCCc2ccccn2)c1C` here?
A: The value was -11.2%.

Q: Which “Percent Effect” value does the source give for `O=C1N(Cc2cccc(F)c2F)CCCC1(O)CN1CCCOCC1` (configuration not stated) here?
A: The value was 40.89%.

Q: With `CCn1ccnc1CNCC1CCN(CC(O)c2ccccc2)CC1` (configuration not stated) as the compound, how does the “Percent Effect” value read?
A: The value was -30.37%.

Q: With `CNC(=O)Cn1c(CO)cnc1SCc1ccccc1Cl` as the compound, how does the “Percent Effect” value read?
A: The value was -84%.

Q: `COc1cccc(CNc2nc(C)cc(C)n2)c1OC` was tested. Which “Percent Effect” value did it give?
A: Its value is -94.43%.

Q: How did the “Percent Effect” value turn out when `O=C(NCCN1CCC(c2cccs2)CC1)c1ccc(F)cc1Cl` was run?
A: Its value is -24.2%.

Q: `Cc1ncsc1CNC(=O)NCC1(c2ccc3c(c2)OCO3)CC1` was tested. Which “Percent Effect” value did it give?
A: The value was -37.92%.

Q: For `CCOC(=O)CC1(Nc2nc(C)nc3c2cnn3C)CCCCC1`, which “Percent Effect” value is on record?
A: Its value is -28.38%.

Q: For `CC1(C)CN(C(CNS(N)(=O)=O)c2ccc(Cl)cc2)CCO1` (configuration not stated), which “Percent Effect” value is on record?
A: The value was -0.7806%.

Q: How did the “Percent Effect” value turn out when `Cl.N[C@@H](Cc1ccccc1)c1nnc(S(=O)(=O)Cc2ccc(Cl)cc2)o1` was run?
A: Its value is -112.8%.

Q: Which “Percent Effect” value does the source give for `CN1CC[C@H](N(C)Cc2ccccc2)C[C@H](O)C1` here?
A: Its value is 2.065%.

Q: For `C[C@]1(O)CCN(Cc2cccnc2)C[C@@H]1Oc1cccc(F)c1`, which “Percent Effect” value is on record?
A: The value was 9.643%.

Q: How did the “Percent Effect” value turn out when `CN(Cc1ccoc1)C(=O)C1(Oc2ccc(Cl)cc2)CCNCC1` was run?
A: The value was 67.21%.

Q: With `O=C(CN1CCC(c2nnc(C(F)(F)F)o2)CC1)Nc1cccc(Cl)c1` as the compound, how does the “Percent Effect” value read?
A: The value was -52.49%.

Q: `c1cc(-c2cnccn2)cc(-c2ccn(CCN3CCCCC3)n2)c1` was tested. Which “Percent Effect” value did it give?
A: Its value is 41.47%.

Q: With `CN(C)C(=O)CCc1cncc(C2CCCN2Cc2ccccn2)n1` (configuration not stated) as the compound, how does the “Percent Effect” value read?
A: Its value is -28.93%.

Q: For `O=C(NCc1ccon1)N1CCC(n2ccc(C(F)(F)F)n2)CC1`, which “Percent Effect” value is on record?
A: Its value is -25.88%.

Q: `NC(=O)N1Cc2nccn2CC(Cn2ncccc2=O)C1` (configuration not stated) was tested. Which “Percent Effect” value did it give?
A: Its value is -152.6%.

Q: `NC(=O)CN1CCC(NCc2cc(C(F)(F)F)ccc2Cl)CC1` was tested. Which “Percent Effect” value did it give?
A: The value was -47.52%.

Q: Which “Percent Effect” value does the source give for `COCC(=O)N1Cc2ccnn2CC(COCCN(C)C)C1.O=C(O)C(F)(F)F.O=C(O)C(F)(F)F` (configuration not stated) here?
A: Its value is -13.35%.

Q: Which “Percent Effect” value does the source give for `O=C1CCCN1Cc1ncn2c1CN(C(=O)C1CC=CC1)CCC2` here?
A: The value was -7.909%.

Q: Which “Percent Effect” value does the source give for `CN(C)[C@@H]1CCN(c2ncc(F)cn2)[C@H]1Cc1cccnc1.O=C(O)C(F)(F)F.O=C(O)C(F)(F)F` here?
A: Its value is -22.18%.

Q: Which “Percent Effect” value does the source give for `COCCN1CCC(CNC(=O)Nc2ccc(F)c(Cl)c2)C1` (configuration not stated) here?
A: Its value is -33.14%.

Q: Which “Percent Effect” value does the source give for `CCn1c(N)nc2cc(C(=O)NCCc3ccccc3F)cnc21` here?
A: The value was -271.4%.

Q: Which “Percent Effect” value does the source give for `CN1CC(c2ccccc2)CC2(CCN(Cc3ncc[nH]3)CC2)C1` (configuration not stated) here?
A: Its value is 82.67%.

Q: Which “Percent Effect” value does the source give for `COc1ccc(C[C@H]2CN(C(=O)c3ccncc3)CC[C@@H]2OC)cc1.O=C(O)C(F)(F)F` here?
A: The value was -34.29%.

Q: With `Clc1ccc(C2(NCc3noc(C4CC4)n3)CCC2)cc1` as the compound, how does the “Percent Effect” value read?
A: Its value is 11.94%.

Q: For `CCc1cnc(N)nc1N1CCCC2(CCOCC2)C1`, which “Percent Effect” value is on record?
A: Its value is -153.3%.

Q: How did the “Percent Effect” value turn out when `CCOc1cc(C(=O)NS(=O)(=O)c2cccc(C#N)c2)ccc1OC` was run?
A: Its value is -127.1%.

Q: `O=S(=O)(NCCCN1CCCC1)c1cc(F)cc(F)c1` was tested. Which “Percent Effect” value did it give?
A: Its value is 66.12%.

Q: `O=C(COc1cccc2c1CCC2=O)NCc1ccccc1Cl` was tested. Which “Percent Effect” value did it give?
A: The value was -71.52%.

Q: Which “Percent Effect” value does the source give for `Cc1cc(C)n2c(CCCNS(=O)(=O)c3cccs3)nnc2n1` here?
A: The value was -65.33%.

Q: Which “Percent Effect” value does the source give for `O=C(NCCn1ccnc1)c1ccn(-c2ccc(F)cc2)n1` here?
A: The value was -157.5%.

Q: Which “Percent Effect” value does the source give for `N[C@H]1CN(Cc2cnc(N3CCCC3)nc2)C[C@@H]1C1CC1` here?
A: Its value is -9.289%.

Q: For `CCc1nc(CN2CCCN(C(=O)CCOC(C)C)CC2)cs1`, which “Percent Effect” value is on record?
A: The value was -60.5%.

Q: For `Cc1cnc(NC(=O)C(C)Oc2ccc3c(c2)OCO3)s1` (configuration not stated), which “Percent Effect” value is on record?
A: Its value is -125.5%.

Q: `Cc1c(C(C)N)cnn1-c1cccc2ccccc12` (configuration not stated) was tested. Which “Percent Effect” value did it give?
A: The value was 74.08%.

Q: For `Oc1ccccc1CN1CCCCCC1c1cccs1` (configuration not stated), which “Percent Effect” value is on record?
A: The value was -50.57%.

Q: How did the “Percent Effect” value turn out when `Cc1ncc2c(n1)CN(Cc1nc(-c3ccco3)oc1C)CC2` was run?
A: Its value is -128.1%.

Q: `Cc1cc(C2CCCN(Cc3nnc(Cc4ccccc4)o3)C2)n[nH]1` (configuration not stated) was tested. Which “Percent Effect” value did it give?
A: The value was -117.5%.

Q: With `CC(=O)N1CCC(c2nc3ccc(-c4ccnn4C)cn3n2)CC1.O=C(O)C(F)(F)F` as the compound, how does the “Percent Effect” value read?
A: Its value is -57.67%.

Q: For `Cc1cc(S(C)(=O)=O)c(C)c(S(=O)(=O)N2CCCCCC2)c1`, which “Percent Effect” value is on record?
A: The value was -98.91%.

Q: With `Cc1cnc(N(C)Cc2cnc3ccccc3n2)nc1N(C)C` as the compound, how does the “Percent Effect” value read?
A: The value was -4.617%.

Q: How did the “Percent Effect” value turn out when `COc1cc(F)ccc1C(C(=O)O)N(C)CCN1CCOCC1` (configuration not stated) was run?
A: Its value is 79.89%.

Q: With `CS(=O)(=O)NC[C@H]1Cn2c(-c3ccccc3)cnc2CO1` as the compound, how does the “Percent Effect” value read?
A: The value was -22.21%.

Q: Which “Percent Effect” value does the source give for `COc1cc(F)ccc1N(C)Cc1cccnc1` here?
A: The value was -76.29%.

Q: For `Cn1ccc(CN2CCC(c3ccccc3)CC2)cc1=O`, which “Percent Effect” value is on record?
A: Its value is 20.97%.
